Bioassay records from PubChem BioAssay.
This is a sample that favours compounds with a hit; in the whole collection about 7.9% have one here.
HT1080-NT tox: kills 2HG-producing HT-1080-NT fibrosarcoma cells | HT-1080-NT fibrosarcoma viability, CellTiter-Glo ATP luminescence, 48 h | Potency, µM (series often up to 46.1 µM), without a hit: at the top dose activity, negative = less viability, hits mostly cytotoxic | 360,000 compounds, 1.6% hits | AID 686970;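 further: NT is the 2HG producing partner of a matched IDH1 knockdown line; 0% = DMSO-treated cells and -100% = media-only wells without cells; nearly all actives have a fitted effect of over 55% in size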
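HT-1080-NT fibrosarcoma cells (2HG-overproducing), 750 cells/well in RPMI with 5% FBS, dosed after 2 h and incubated 48 h at 37C. CellTiter-Glo luminescence normalized to DMSO and no-cell wells; concentration-response curves fitted and classed.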
KB-V1 cytotox: kills drug-selected multidrug resistant KB-V1 cells | 400,000 compounds, 3.4% hits | Potency, µM (top dose mostly 46.1 µM), most hits filed as cytotoxic | KB-V1 MDR cells viability, CellTiter-Glo, 72 h; further: on the % scale 0 is the no-effect control and ±100 the full control effect; nearly all actives have a fitted effect of over 60% in size
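qHTS viability screen in drug-selected KB-V1 MDR cells: 72 h compound treatment at 37 degrees C, ATP luminescence end point.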
HT1080 IDH1KD tx: kills HT-1080 cells with IDH1 knockdown; HT-1080 IDH1 knockdown viability, ATP luminescence, 48 h; Potency, µM (top dose mostly 46.1 µM), inactives show top-dose activity, negative = toxicity, most hits filed as cytotoxic; 360,000 compounds, 2% hits; AID 686971;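 further: 0% = DMSO wells and -100% = cell-free medium wells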
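Using the IDH1-knockdown HT-1080 line run in the same batch and compound series as the NT line, viability after 48 h at 37 °C was determined by CellTiter-Glo luminescence and expressed as % activity.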
MCF10A rerep: inducers of DNA re-replication in MCF 10A breast cells. MCF 10A DNA re-replication, Hoechst nuclear intensity, 48 h. Potency, µM (doses to about 46.1 µM), for inactives: at the top dose activity, positive = re-replication, hits mostly activators. 350,000 compounds, 2.9% hits; further: % of control where 0% means no effect; nearly all actives have a fitted effect of over 50% in size
KB-3-1 cytotox: kills parental KB-3-1 adenocarcinoma cells; KB-3-1 viability, CellTiter-Glo ATP luminescence, 72 h; Potency, µM (highest dose often 46.1 µM), most hits filed as cytotoxic; 400,000 compounds, 1.4% hits; further: on the % scale 0 is the no-effect control and ±100 the full control effect; nearly all actives have a fitted effect of over 60% in size
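Using CellTiter-Glo luminescence, growth of non-resistant KB-3-1 adenocarcinoma cells is assessed 72 h after pin-tool compound addition at 37 °C. Normalized responses across the concentration series yield fitted curves.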
SW480 rereplic: induces DNA re-replication in SW480 colon adenocarcinoma cells; SW480 DNA re-replication, Hoechst DNA content imaging, 48 h; Potency, µM (titrated, usually from 46.1 µM), without a hit: at the highest dose re-replication activation, hits mostly activators; 340,000 compounds, 1.8% hits; further: % of control where 0% means no effect; nearly all actives have a fitted effect of over 55% in size
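DNA re-replication was detected as more nuclei of elevated Hoechst intensity after 48 hr exposure to compound (23 nL pinned per well of 250 cells).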
* = called active by the depositor; [ ] = another dose, or the depositor's remark. The call rests on the fitted dose curve; in most records, active means well fitted curve in the direction sought with a large enough effect; inconclusive means small, poorly fitted or top-dose-only effect, or another doubt; inactive means no such curve, though single readings can be large; an effect the other way counts as inactive or inconclusive. Potency means the concentration at half of the fitted maximal effect.

For CC(=O)Nc1ccc(S(=O)(=O)NNC(=O)c2ccc([N+](=O)[O-])cc2)cc1 the results were HT1080-NT tox 0%, KB-V1 cytotox inconclusive, HT1080 IDH1KD tx -2%, MCF10A rerep -3%, KB-3-1 cytotox inactive and SW480 rereplic -6%.
Screening COc1cccc(C(=O)CSc2nnc(COc3cccc4cccnc34)o2)c1 returned HT1080-NT tox inconclusive, KB-V1 cytotox inactive, HT1080 IDH1KD tx inconclusive, MCF10A rerep 6.5µM*, KB-3-1 cytotox inactive and SW480 rereplic 5.2µM*.
CN(C)c1ccc(/C=N/NC(=O)c2cc(-c3ccc4c(c3)OCO4)n[nH]2)cc1 was read as HT1080-NT tox 5.8µM*, KB-V1 cytotox inconclusive, HT1080 IDH1KD tx inconclusive, MCF10A rerep 5.8µM*, KB-3-1 cytotox inconclusive and SW480 rereplic inconclusive.
`CC(=O)Nc1ccc(-c2cc(C(=O)O)c3c(-c4ccccc4)[nH]nc3n2)cc1` gave KB-V1 cytotox inactive and KB-3-1 cytotox inactive.
For C[C@@H]1CN([C@H](C)CO)C(=O)c2cc(NC(=O)Cc3ccccc3)ccc2O[C@H]1CN(C)Cc1ccc(Oc2ccccc2)cc1 the results were HT1080-NT tox inconclusive, KB-V1 cytotox inconclusive, HT1080 IDH1KD tx inconclusive, MCF10A rerep 16µM*, KB-3-1 cytotox inconclusive and SW480 rereplic inconclusive.
Screening CC1=NN(C(=O)Cn2nc([N+](=O)[O-])cc2C)C(O)(C(F)(F)F)C1 (stereo not given) returned HT1080-NT tox 12%, KB-V1 cytotox inactive, HT1080 IDH1KD tx 13%, MCF10A rerep 2%, KB-3-1 cytotox inactive and SW480 rereplic -1%.
O=C(Nc1ncc2c(n1)-c1ccccc1CC2)c1ccc(Cl)cc1 was read as HT1080-NT tox -13%, KB-V1 cytotox 9.2µM*, HT1080 IDH1KD tx inconclusive, MCF10A rerep 10%, KB-3-1 cytotox inactive and SW480 rereplic 14%.
Screening O=C(CSc1nc(-c2ccccc2)c(-c2ccccc2)o1)Nc1nnc(-c2ccccc2)s1 returned HT1080-NT tox 3%, KB-V1 cytotox 7.3µM*, HT1080 IDH1KD tx 8%, MCF10A rerep 0%, KB-3-1 cytotox inactive and SW480 rereplic -10%.
Screening CSc1ccc(-c2nc3cnccn3c2Nc2ccc3c(c2)OCO3)cc1 returned HT1080-NT tox inconclusive, KB-V1 cytotox 23µM*, HT1080 IDH1KD tx inconclusive, MCF10A rerep 5.8µM*, KB-3-1 cytotox inconclusive and SW480 rereplic 7%.
O=C(O)COc1ccc(/C=C/c2nc3ccc([N+](=O)[O-])cc3s2)cc1 was read as HT1080-NT tox inconclusive, KB-V1 cytotox inactive, HT1080 IDH1KD tx 6%, MCF10A rerep 12µM*, KB-3-1 cytotox inactive and SW480 rereplic 8%.
O=[N+]([O-])c1ccc(N/N=C/c2cccnc2)cc1 was read as HT1080-NT tox -26%, KB-V1 cytotox inactive, HT1080 IDH1KD tx 7.3µM*, MCF10A rerep 13%, KB-3-1 cytotox inactive and SW480 rereplic inconclusive.
COc1cc(Cn2c(-c3nonc3N)nc3ccccc32)ccc1C was read as HT1080-NT tox 3.7µM*, KB-V1 cytotox 5.2µM*, HT1080 IDH1KD tx 1.8µM*, MCF10A rerep 4µM*, KB-3-1 cytotox 4.6µM* and SW480 rereplic 7.1µM*.
CC1=C(C(=O)Nc2ccc(C(=O)NCCCN3CCCCC3C)cc2)SCCO1 (stereo not given) was read as HT1080-NT tox -4%, KB-V1 cytotox inactive, HT1080 IDH1KD tx -16% and KB-3-1 cytotox inactive.
Clc1ccc(C2=NN(c3ccccc3)C(c3ccco3)C2)cc1 (stereo not given) was read as HT1080-NT tox 7%, KB-V1 cytotox inactive, HT1080 IDH1KD tx 9%, MCF10A rerep 0.73µM*, KB-3-1 cytotox inactive and SW480 rereplic 3.7µM*.
CC(=O)/C(=C/N(C)C)C(=O)Nc1ccc(Cl)cc1Cl was read as HT1080-NT tox -25%, KB-V1 cytotox inactive, HT1080 IDH1KD tx inconclusive, MCF10A rerep 18µM*, KB-3-1 cytotox inactive and SW480 rereplic inconclusive.
COc1ccc(-c2ccc(=O)n(CC(=O)Nc3cc(OC)ccc3OC)n2)cc1 was read as KB-V1 cytotox inactive and KB-3-1 cytotox inactive.
`O=C(CN1CCOCC1)N1CCc2ccccc2C(c2ccccc2)C1` (stereo not given) gave HT1080-NT tox 2%, KB-V1 cytotox inactive, HT1080 IDH1KD tx 3%, MCF10A rerep -2%, KB-3-1 cytotox inactive and SW480 rereplic -6%.
`CCOc1ccc2nc(Cl)c(C3CC(c4ccc(C)cc4)=NN3C(=O)CCC(=O)O)cc2c1` (stereo not given) gave KB-V1 cytotox inactive and KB-3-1 cytotox inactive.
Nc1c2c(=O)oc(-c3ccccc3)cc2nn1-c1ccccc1 was read as HT1080-NT tox inconclusive, KB-V1 cytotox 12µM*, HT1080 IDH1KD tx inconclusive, MCF10A rerep inconclusive, KB-3-1 cytotox 23µM* and SW480 rereplic 16µM*.
O=C(CCCCCN1C(=O)c2cccc3cccc(c23)C1=O)NC1CCS(=O)(=O)C1 (stereo not given) was read as HT1080-NT tox -5%, KB-V1 cytotox inactive, HT1080 IDH1KD tx -1%, MCF10A rerep -2%, KB-3-1 cytotox inactive and SW480 rereplic 18µM*.
CCOc1ccccc1NC(=O)N1CCN(Cc2cc(=O)n3nc(-c4ccc(C)cc4)sc3n2)CC1 was read as KB-V1 cytotox inactive and KB-3-1 cytotox inactive.
`COc1ccc(C2C(C#N)=C(N)OC3=C2C(=O)CC(C)C3)c(OC)c1OC` (stereo not given) gave HT1080-NT tox 3%, KB-V1 cytotox inactive, HT1080 IDH1KD tx 6%, MCF10A rerep 5%, KB-3-1 cytotox inactive and SW480 rereplic -9%.
For O=[N+]([O-])c1cc(S(=O)(=O)NCCCN2CCOCC2)ccc1Cl the results were HT1080-NT tox 0%, KB-V1 cytotox inactive, HT1080 IDH1KD tx -4%, MCF10A rerep 16µM*, KB-3-1 cytotox inactive and SW480 rereplic inconclusive.
c1coc(CNc2ncnc3c2[nH]c2ccccc23)c1 was read as KB-V1 cytotox inactive and KB-3-1 cytotox inconclusive.
For COc1ccc2sc(-c3ccc(N(C)C)cc3)c(C#CC(C)(C)O)c2c1 the results were HT1080-NT tox inconclusive, KB-V1 cytotox inactive, HT1080 IDH1KD tx inconclusive, MCF10A rerep 12%, KB-3-1 cytotox inactive and SW480 rereplic 2.1µM*.
Screening COCCCNC(=O)COc1ccc(S(=O)(=O)NCc2ccccc2)cc1Cl returned HT1080-NT tox 5%, KB-V1 cytotox 21µM*, HT1080 IDH1KD tx 2%, MCF10A rerep 1%, KB-3-1 cytotox inactive and SW480 rereplic -5%.
COc1ccc(-c2ccc3oc(-c4ccsc4)cc(=O)c3c2)cc1F was read as HT1080-NT tox 12%, KB-V1 cytotox inconclusive, HT1080 IDH1KD tx 15%, MCF10A rerep 20%, KB-3-1 cytotox inactive and SW480 rereplic -3%.
For Cc1ccc(O)c(C(=O)c2cnc3c(c2)CN(C)C(=O)N3)c1 the results were HT1080-NT tox inconclusive, KB-V1 cytotox 7.9µM*, HT1080 IDH1KD tx inconclusive, MCF10A rerep inconclusive, KB-3-1 cytotox inconclusive and SW480 rereplic inconclusive.
